Consider 24 compounds from PubChem BioAssay (EPA / NIEHS).

Test [1] is described as follows: ATG_CRE_CIS: Attagene CIS-FACTORIAL HepG2 Assay for human cAMP Responsive Element (CRE) binding protein 3 (AID 2282926). The conditions noted are these: HepG2 CRE cis-reporter, Attagene multiplexed mRNA; actives raise or lower the signal. The method, boiled down:
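Human liver HepG2, transient MRTU transfection, 24 h compound exposure. Total RNA → oligo(dT) RT → PCR → 6-FAM primer extension → HpaI cut → CE. Activity called both directions vs DMSO.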

Test [2] deals with CCAAT/enhancer-binding protein beta (Homo sapiens) (UniProt P17676). The experiment in a line: ATG_C_EBP_CIS: Attagene CIS-FACTORIAL HepG2 Assay for human CCAAT/Enhancer Binding Protein (C/EBP) beta (AID 2282927). The conditions noted are these: HepG2 Attagene cis-factorial transcription factor reporter; actives raise or lower the signal. The method, boiled down:
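Following a 24 h incubation with test chemical, transfected HepG2 cells yielded RNA whose reporter transcripts were quantified by RT-PCR and fluorescent capillary electrophoresis, with DMSO serving as baseline for bidirectional fitting.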

Test [3] is described as follows: ATG_CMV_CIS: Attagene CIS-FACTORIAL HepG2 Assay for human CMV (Internal Marker) (AID 2282928).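 Also: endpoint acts as a background internal control marker rather than a target.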 To be noted: HepG2 CMV promoter reporter, transcription factor profiling; actives raise or lower the signal. The method, boiled down:
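Endogenous transcription factor activity read in HepG2 via transfected cis-promoter reporter units. After 24 h dosing, reporter mRNA measured by RT-PCR/capillary electrophoresis; gain or loss of signal fit relative to DMSO.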

The nature of test [4]: ATG_DR4_LXR_CIS: Attagene CIS-FACTORIAL HepG2 Assay for human Liver X Receptor (LXR), DR4 submotif (AID 2282929). To be noted: HepG2 Attagene DR4 cis-reporter, mRNA transcription; actives raise or lower the signal. The method in brief:
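HepG2 cells transiently transfected with cis-promoter-driven multiplexed reporter units (DR4 element) were dosed for 24 h. Reporter mRNA was quantified by RT-PCR, fluorescent primer extension, HpaI digestion and capillary electrophoresis; bidirectional fitting versus DMSO baseline.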

The target of test [5] is Aryl hydrocarbon receptor (Homo sapiens) (UniProt P35869). The test is described as follows: ATG_Ahr_CIS: Attagene CIS-FACTORIAL HepG2 Assay for human Aryl Hydrocarbon Receptor (Ahr) (AID 2282930). To be noted: HepG2 AhR cis-factorial reporter transcription; actives raise or lower the signal. The method in brief:
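Values derive from bidirectional fitting against DMSO negative control. Underlying signal: cis-element reporter mRNA in transiently transfected HepG2, harvested 24 h post-dose and measured by RT-PCR plus capillary electrophoresis.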

Test [6] can be described thus: ATG_AP_1_CIS: Attagene CIS-FACTORIAL HepG2 Assay for human Activator Protein 1 (AP-1) (AID 2282931). To be noted: HepG2 Attagene cis-factorial AP-1 reporter mRNA; actives raise or lower the signal. The method, boiled down:
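HepG2 cells transiently transfected with cis-element-driven multiplex reporter units; 24 h compound exposure. Reporter mRNA quantified by RT-PCR, FAM-labelled fragments resolved by capillary electrophoresis; bidirectional fit versus DMSO baseline.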

Test [7] can be described thus: ATG_AP_2_CIS: Attagene CIS-FACTORIAL HepG2 Assay for human Activator Protein 2 (AP-2) (AID 2282932). The conditions noted are these: HepG2 AP-2 cis-reporter, Attagene transcription factor profiling; actives raise or lower the signal. The method, boiled down:
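HepG2 cells were transiently transfected with multiple cis-promoter reporter transcription units and dosed for 24 h. Reporter mRNA was measured by RT-PCR with capillary electrophoresis fluorescence; bidirectional fits relative to DMSO baseline.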

The nature of test [8]: ATG_BRE_CIS: Attagene CIS-FACTORIAL HepG2 Assay for human Bone Morphogenetic Protein (BMP) Response Element (BRE) (AID 2282933). To be noted: HepG2 BMP response element reporter, Attagene transcription factor profiling; actives raise or lower the signal. The method in brief:
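After a 24 h chemical treatment, transiently transfected HepG2 cells were lysed for RNA; reporter transcripts were quantified by fluorescent RT-PCR and capillary electrophoresis, normalised to DMSO.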

Test [9] deals with Retinoic acid receptor alpha (Homo sapiens) (UniProt P10276). The test is described as follows: ATG_DR5_RAR_CIS: Attagene CIS-FACTORIAL HepG2 Assay for human Retinoic Acid Receptor Alpha (RARE), DR5 submotif (AID 2282934). To be noted: HepG2 Attagene cis-factorial RARE DR5 reporter, mRNA; actives raise or lower the signal. The method in brief: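 Endpoint fitted in both directions relative to DMSO as negative control. It reflects DR5 cis-element reporter mRNA induction in transiently transfected HepG2 cells, measured 24 h after dosing through RT-PCR and fluorescent capillary electrophoresis.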
Chain of Retinoic acid receptor alpha (Homo sapiens) (P10276 whole entry, looked up): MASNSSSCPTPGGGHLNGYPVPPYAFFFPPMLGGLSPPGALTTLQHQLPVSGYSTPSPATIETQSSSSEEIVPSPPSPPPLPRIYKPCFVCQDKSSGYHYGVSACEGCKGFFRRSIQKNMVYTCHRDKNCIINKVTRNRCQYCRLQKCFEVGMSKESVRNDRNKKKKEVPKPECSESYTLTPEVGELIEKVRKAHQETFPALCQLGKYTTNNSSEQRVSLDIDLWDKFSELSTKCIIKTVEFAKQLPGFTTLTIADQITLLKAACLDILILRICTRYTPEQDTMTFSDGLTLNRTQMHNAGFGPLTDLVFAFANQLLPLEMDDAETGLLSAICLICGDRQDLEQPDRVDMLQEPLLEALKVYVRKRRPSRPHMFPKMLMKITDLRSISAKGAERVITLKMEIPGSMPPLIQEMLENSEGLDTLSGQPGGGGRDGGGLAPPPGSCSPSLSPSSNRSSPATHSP

Test [10] has as its target Transcription factor E2F1 (Homo sapiens) (UniProt Q01094). The test is described as follows: ATG_E2F_CIS: Attagene CIS-FACTORIAL HepG2 Assay for human E2F Transcription Factor 1 (AID 2282935). To be noted: HepG2 Attagene cis-reporter, E2F reporter RNA transcripts; actives raise or lower the signal. The method, boiled down:
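HepG2 cells transiently transfected with multiplexed cis-element reporter units, dosed for 24 h. Reporter mRNA measured by RT-PCR, 6-FAM primer-extension labeling, HpaI digestion and capillary electrophoresis; bidirectional fit versus DMSO baseline.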

Active and inactive are the calls of the source. The calls were made as follows: active = hit-call score of the fitted dose curve at least 0.9, where 1 is the maximum; inactive = score below 0.9.

Chain of Transcription factor E2F1 (Homo sapiens) (Q01094 whole entry, looked up): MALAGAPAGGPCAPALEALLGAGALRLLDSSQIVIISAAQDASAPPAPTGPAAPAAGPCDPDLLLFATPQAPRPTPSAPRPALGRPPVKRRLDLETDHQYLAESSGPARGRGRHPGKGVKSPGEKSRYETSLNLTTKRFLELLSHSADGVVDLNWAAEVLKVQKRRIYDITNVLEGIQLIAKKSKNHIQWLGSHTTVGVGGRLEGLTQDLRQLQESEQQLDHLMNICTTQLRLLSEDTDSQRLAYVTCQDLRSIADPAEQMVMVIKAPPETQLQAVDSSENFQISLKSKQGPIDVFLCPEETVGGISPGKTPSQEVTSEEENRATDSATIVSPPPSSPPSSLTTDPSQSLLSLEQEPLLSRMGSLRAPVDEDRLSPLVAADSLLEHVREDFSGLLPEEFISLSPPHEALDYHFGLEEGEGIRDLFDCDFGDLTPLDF
Chain of CCAAT/enhancer-binding protein beta (Homo sapiens) (P17676 whole entry, looked up): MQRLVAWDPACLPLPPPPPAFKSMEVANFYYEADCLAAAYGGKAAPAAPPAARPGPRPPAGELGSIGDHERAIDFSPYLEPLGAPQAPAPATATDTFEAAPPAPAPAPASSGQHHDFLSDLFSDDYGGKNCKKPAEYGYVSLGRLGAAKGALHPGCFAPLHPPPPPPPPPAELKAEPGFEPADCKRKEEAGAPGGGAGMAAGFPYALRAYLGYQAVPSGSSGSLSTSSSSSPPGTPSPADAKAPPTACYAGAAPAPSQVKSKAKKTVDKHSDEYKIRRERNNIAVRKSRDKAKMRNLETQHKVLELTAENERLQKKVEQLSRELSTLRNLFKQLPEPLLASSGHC
Chain of Aryl hydrocarbon receptor (Homo sapiens) (P35869 whole entry, looked up): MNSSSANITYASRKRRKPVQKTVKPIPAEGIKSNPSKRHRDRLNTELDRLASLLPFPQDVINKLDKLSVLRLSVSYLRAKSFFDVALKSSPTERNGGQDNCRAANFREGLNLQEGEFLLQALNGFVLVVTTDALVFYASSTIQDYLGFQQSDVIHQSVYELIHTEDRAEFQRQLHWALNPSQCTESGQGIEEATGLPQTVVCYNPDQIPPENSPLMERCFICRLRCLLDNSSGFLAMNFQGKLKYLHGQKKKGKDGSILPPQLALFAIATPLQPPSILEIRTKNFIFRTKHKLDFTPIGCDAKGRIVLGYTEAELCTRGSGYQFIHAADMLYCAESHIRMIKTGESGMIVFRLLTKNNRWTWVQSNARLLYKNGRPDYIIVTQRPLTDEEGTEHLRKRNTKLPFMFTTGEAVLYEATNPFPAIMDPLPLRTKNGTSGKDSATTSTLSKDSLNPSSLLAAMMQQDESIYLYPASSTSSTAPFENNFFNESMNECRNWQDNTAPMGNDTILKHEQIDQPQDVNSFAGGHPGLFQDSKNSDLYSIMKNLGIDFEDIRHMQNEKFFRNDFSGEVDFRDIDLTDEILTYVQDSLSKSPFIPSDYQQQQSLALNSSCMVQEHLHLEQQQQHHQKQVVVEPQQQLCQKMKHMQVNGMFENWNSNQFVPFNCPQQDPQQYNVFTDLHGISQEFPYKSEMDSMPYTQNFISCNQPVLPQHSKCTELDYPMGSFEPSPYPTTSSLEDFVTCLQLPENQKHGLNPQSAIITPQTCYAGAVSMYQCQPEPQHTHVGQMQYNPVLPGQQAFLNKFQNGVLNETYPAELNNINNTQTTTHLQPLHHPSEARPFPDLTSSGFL

On to `ON=C1CCCCC1`, for which the call in test [1], in [2], in test [3], in test [4], in test [5] and in [6] was inactive. Further, the compound was called inactive in test [7], in test [8], in [9] and in [10].

Turning to `C/C=C(\C)C(=O)OCCc1ccccc1`, the call in test [1], in [2], in test [3], in test [4], in test [5] and in test [6] was inactive. Moreover, the outcome in test [7], in [8] and in test [10] was inactive.

`IC(I)I`: the outcome in [1], in test [2], in test [3], in test [4], in test [6] and in [7] was inactive. The compound was called inactive in test [8], in [9] and in test [10]. For the same compound, the AC50 in [5] is 12.8 µM (active).

Take `Brc1ccc(Br)c(Br)c1`: the call in test [1], in test [2], in test [3], in [4], in test [5] and in test [6] was inactive. Moreover, the result in test [7], in test [8] and in test [10] was inactive.

As for `CC(C)(C)c1ccc(C(=O)O)cc1`, the call in [1], in test [2], in test [3], in test [4], in test [5] and in [6] was inactive. Besides, the compound was classed as inactive in test [7], in test [8], in test [9] and in test [10].

Regarding `CC(C)Nc1nc(N)nc(Cl)n1`, the outcome in [1], in test [2], in [3], in test [4], in test [5] and in test [6] was inactive. Also, the compound was called inactive in test [7], in test [8], in test [9] and in test [10].

As to `O=c1c(O)c(-c2ccc(O)cc2)oc2cc(O)cc(O)c12`, the result in test [1], in test [2], in [4], in [5], in test [6] and in test [7] was inactive. In addition, the call in [8] and in test [10] was inactive. The concentration at half-maximal activity (AC50) in [3] was 9.22 µM (active).

For the compound `O=C(c1ccccc1)C(O)c1ccccc1` (stereo not given), the result in [1], in test [2], in [3], in test [4], in [5] and in test [6] was inactive. The result in test [7], in test [8], in test [9] and in [10] was inactive.

Turning to `CC(=O)OCCCc1ccccc1`, the compound was classed as inactive in [1], in test [2], in test [3], in [4], in test [5] and in test [6]. Moreover, the call in test [7], in test [8], in test [9] and in test [10] was inactive.

Take `CC/C=C\CCOC(=O)CC`: the call in [1], in test [2], in test [3], in test [4], in test [5] and in test [6] was inactive. Besides, the result in [7], in [8] and in [10] was inactive.

For the compound `CCCC(C)C(O)CC` (stereo not given), the outcome in [1], in [2], in test [3], in [4], in [5] and in test [6] was inactive. Besides, the result in test [7], in test [8], in test [9] and in test [10] was inactive.

As to `C=C[Si]1(C)O[Si](C)(C=C)O[Si](C)(C=C)O[Si](C)(C=C)O1` (stereo not given), the call in [1], in [2], in test [5], in test [7], in test [8] and in [9] was inactive. Besides, in [10], the outcome was inactive. The values for the AC50 in [3], in test [4] and in test [6] were 51.7 µM (active), 4.46 µM (active) and 36.1 µM (active), respectively.

For `CCCC[O][Al]([O]CCCC)[O]CCCC`, the outcome in test [1], in test [2], in test [3], in [4], in [5] and in test [6] was inactive. For the same compound, the result in test [7], in test [8] and in test [10] was inactive.

Consider `CC(C)OCCO`, for which the call in test [1], in test [2], in [3], in test [4], in [5] and in test [6] was inactive. The result in [7], in [8], in test [9] and in test [10] was inactive.

For `CCCCCCCCCCCC(=O)OC[C@@H](O)[C@H]1OC[C@H](O)[C@H]1O`, the result in test [1], in [2], in test [3], in test [4], in test [5] and in test [6] was inactive. Moreover, the result in test [7], in test [8] and in test [10] was inactive.

On to `O=C(O)COCC(=O)O`, for which the result in test [1], in test [2], in test [3], in [4], in [5] and in test [6] was inactive. Also, the compound was classed as inactive in [7], in test [8], in test [9] and in [10].

For the compound `C[C@H]1C[C@@H](O)CC(C)(C)C1`, the result in test [1], in test [2], in test [3], in test [4], in test [5] and in test [6] was inactive. Also, the compound was classed as inactive in [7], in [8], in test [9] and in test [10].

On to `CC1(C)O[C@@H]2C[C@H]3[C@@H]4CCC5=CC(=O)C=C[C@]5(C)[C@@]4(F)[C@@H](O)C[C@]3(C)[C@]2(C(=O)CO)O1`, for which the call in test [1], in test [2], in [3], in test [4], in test [6] and in test [7] was inactive. Moreover, the result in test [8], in test [9] and in [10] was inactive. The AC50 in test [5] was 0.082 µM (active).

As for `C=C(C)[C@H]1CC=C(C)C(=O)C1`, the outcome in [1], in [2], in [3], in test [4], in [5] and in [6] was inactive. For the same compound, the result in test [7], in [8] and in test [10] was inactive.

Regarding `CCCCCc1ccco1`, the call in test [1], in test [2], in test [3], in test [5], in [7] and in [8] was inactive. For the same compound, the compound was classed as inactive in [10]. Moreover, the AC50 in test [4] is 101 µM (active); in test [6], 90.9 µM (active).

In the case of `c1ccc(Oc2ccccc2)cc1`, the result in test [1], in test [2], in test [3], in test [4], in test [5] and in [6] was inactive. In addition, the result in test [7], in test [8] and in [10] was inactive.

On to `Nc1ccc2c(O)cc(S(=O)(=O)O)cc2c1`, for which the outcome in test [1], in [2], in [3], in test [4], in test [6] and in [7] was inactive. Moreover, the compound was classed as inactive in test [8] and in test [10]. Also, in test [5], the AC50 was 25.9 µM (active).

For `CCC(=O)O[C@@H]1C[C@H]2CC[C@]1(C)C2(C)C`, the compound was called inactive in [1], in test [2], in test [3], in [4], in test [5] and in [6]. Moreover, the outcome in test [7], in [8], in test [9] and in test [10] was inactive.

For the compound `Clc1ccc(C(c2ccccc2Cl)C(Cl)Cl)cc1` (stereo not given), the compound was classed as inactive in [1], in test [2], in test [7], in test [8], in test [9] and in test [10]. Also, the AC50 in test [3] was 100 µM (active); in [4] it was 25.2 µM (active); in test [5], 65.6 µM (active); in test [6], 100 µM (active).

The term AC50 denotes the concentration giving half of the maximal activity seen.
